Assay outcomes: PubChem BioAssay, National Center for Advancing Translational Sciences (NCATS)
Shown are actives, neighbours in structure and some others; about 19% of the full set was active somewhere.
HT1080 IDH1KD tx = qHTS for induction of synthetic lethality in tumor cells producing 2HG: qHTS for the HT-1080-IDH1KD cell line. AID 686971, 2013. Potency, µM (highest dose often 46.1 µM), without a hit: at the top dose activity, negative = toxicity, actives largely listed as cytotoxic. HT-1080 IDH1 knockdown viability, ATP luminescence, 48 h. 360,000 compounds, 2% hits;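 note: potency is the fitted concentration of half-maximal effect; 0% = DMSO wells and -100% = cell-free medium wells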
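After a 2 h attachment period, IDH1KD HT-1080 cells took pin-transferred compound for 48 h at 37 °C; ATP-based luminescence after 10 min room-temperature reagent incubation reported viability.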
IL1B secr inh = qHTS for Inhibitors of Inflammasome Signaling: IL-1-beta AlphaLISA Primary Screen; THP-1 LPS/ATP IL-1B secretion, AlphaLISA, 16 h; hits give low values; 360,000 compounds, 4.7% hits; activity change, % at 57.5 µM; in the data active = activity change below about -50%; inconclusive = mostly about -30% to -49%
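THP-1 cells pretreated 1 hr with compounds (up to 57.5 uM final), then stimulated with LPS (250 ng/mL final) plus ATP (1.25 mM final); secreted IL-1B measured by AlphaLISA after 16 hr, decreased signal indicating inhibition.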
HT1080NT lethal = qHTS for induction of synthetic lethality in tumor cells producing 2HG: qHTS for the HT-1080-NT fibrosarcoma cell line. HT-1080-NT fibrosarcoma viability, CellTiter-Glo ATP luminescence, 48 h. Potency, µM (series often up to 46.1 µM), without a hit: at the highest dose activity, negative = less viability, actives largely listed as cytotoxic. 360,000 compounds, 1.6% hits;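 note: NT is the 2HG producing partner of a matched IDH1 knockdown line; potency is the fitted concentration of half-maximal effect; 0% = DMSO-treated cells and -100% = media-only wells without cells; nearly all actives have a fitted effect of over 55% in size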
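Luminescent CellTiter-Glo readout after 48 hours of compound exposure at 37 degrees C defined viability of HT-1080-NT cells. Activity was normalized to DMSO wells and cell-free media wells; concentration-response curves were fitted and assigned curve classes.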
TDP1 cell noCPT = qHTS for Inhibitors of human tyrosyl-DNA phosphodiesterase 1 (TDP1): qHTS in cells in absence of CPT | DT40 Tdp1-/- hTDP1 cells, no CPT, ATP luminescence, 48 h | Potency, µM (top dose mostly 46.2 µM), inactives show at the top dose activity change, negative = growth inhibition, hits mostly inhibitors | 420,000 compounds, 15% hits | AID 686978, 2013; note: potency is the fitted concentration of half-maximal effect; nearly all actives have a fitted effect of over 55% in size
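A cellular qHTS used chicken DT40 cells lacking endogenous Tdp1 but carrying stably transfected human TDP1. Compounds were applied without camptothecin, and cell growth kinetics were judged by ATP-dependent luminescence after ≥48 hr.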
TDP1 cell CPT = qHTS for Inhibitors of human tyrosyl-DNA phosphodiesterase 1 (TDP1): qHTS in cells in presence of CPT; Potency, µM (titrated, usually from 46.2 µM), for the others: at the highest dose activity change, negative = growth inhibition, hits mostly inhibitors; chicken DT40 Tdp1-/-;hTDP1 cells + 20 nM CPT, ATP luminescence, 48 h; 420,000 compounds, 12% hits; AID 686979, 2013; note: potency is the fitted concentration of half-maximal effect; nearly all actives have a fitted effect of over 55% in size
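Chicken DT40 Tdp1-/- cells complemented with human TDP1, 400 cells/well, exposed to compounds plus 20 nM camptothecin for at least 48 h at 37 C; viability read as ATP content by CellTiter-Glo luminescence.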
An asterisk follows results filed as active; ? = inconclusive; nt = not tested or not shown; [ ] = remark or other dose. Unless noted, calls come from the whole dose curve; as a rule, active = well fitted curve in the direction sought with a large enough effect; inconclusive = small, poorly fitted or top-dose-only effect, or another doubt; inactive = no such curve, though single readings can be large; an effect the other way counts as inactive or inconclusive. Unless noted, % is set by controls: 0 for no effect and ±100 for the full control effect.

SMILES	HT1080 IDH1KD tx	IL1B secr inh	HT1080NT lethal	TDP1 cell noCPT	TDP1 cell CPT
CC(C)OC(=O)Nc1ccc2c(c1)N(C(=O)N1CCN(C)CC1)c1ccccc1CC2	23.1µM*	-28.1	23.1µM*	13µM*	11.6µM*
COc1ccc(C)cc1Nc1ncnc2c1c(-c1ccccc1)cn2-c1ccc(C)cc1	nt	nt	nt	-21.6%	0.7%
CCOC(=O)c1cc(C#N)c(N2CCN(c3ccccn3)CC2)nc1-c1ccccc1	-10.2%	-22.4	-29.5%	20.6µM*	?
CC1=C(C(=O)O)CC(S(=O)(=O)O)C1(C)C (configuration not stated)	18.7%	2.9	1.0%	-3.5%	5.7%
COc1ccc(CNC(=O)c2ccc3c(Cl)c4c(nc3c2)CCCC4)c(OC)c1	nt	nt	nt	23.1µM*	?
Cn1cnc([N+](=O)[O-])c1S(=O)(=O)c1ccc(Cl)cc1	6.51µM*	-137.9*	9.2µM*	2.91µM*	1.16µM*
c1ccc(Sc2ccccn2)cc1	20.6%	1.2	16.6%	1.9%	4.6%
CC1(C)Cc2c(sc3c2c(=N)n(Cc2ccco2)c(=O)n3CC(=O)Nc2ccccc2)CO1	-2.8%	-50.9*	-3.2%	?	?
CC(C)c1nnc(NC(=O)CC(C)c2ccccc2)s1 (configuration not stated)	-4.1%	16.2	-8.5%	-27.7%	-13.3%
CC(=O)N1CCc2cc(Br)cc(S(=O)(=O)CCC(=O)N3CCN(c4cccc(C)c4C)CC3)c21	nt	nt	nt	?	16.4µM*
COc1ccc(N2CCN(C(=O)c3ccc(N(C)S(=O)(=O)c4ccc(OC)cc4)cc3)CC2)cc1	-29.6%	?	-14.0%	16.4µM*	?
CCOc1ccc(CCNC(c2nnc(-c3ccccc3)o2)c2ccccc2Cl)cc1OCC (configuration not stated)	nt	nt	nt	14.6µM*	14.6µM*
O=C(CC1CCCCC1)Nc1ccccc1-c1ccccc1	4.8%	-4.3	1.7%	20.6µM*	?
Cc1cc(C(F)(F)F)nc(SCC(=O)c2cccc([N+](=O)[O-])c2)n1	22.6%	-6.5	15.7%	-21.4%	-29.3%
CCCCCC(=O)NC(NC(=S)Nc1ccc(S(N)(=O)=O)cc1)C(Cl)(Cl)Cl (configuration not stated)	?	-1.7	?	-5.2%	3.1%
Cc1noc(NS(=O)(=O)c2ccc(NC(=O)c3cccc(S(=O)(=O)Nc4ccccc4F)c3)cc2)c1C	17.2%	11.3	22.1%	8.0%	15.4%
Cc1ccc(CC(=O)NCc2ccc(F)cc2)cc1	7.31µM*	0.0	9.2µM*	4.61µM*	4.11µM*
CCCCCC(=O)Nc1ccc(N2CCN(CC)CC2)c(Cl)c1	?	-7.0	?	?	35.5µM*
O=C1c2ccccc2C(=O)N1CCCCN(C(=O)c1cc([N+](=O)[O-])ccc1Cl)c1ccc(Cl)cc1	12.1%	-7.1	6.7%	?	?
CCOc1cc(/C=N/Nc2nnc(C)n2N)ccc1OC(C)=O	20.6µM*	18.1	16.4µM*	16.4µM*	?
CCC/C=C/c1ccc(CN2C(C(C)C)C(=O)N(Cc3cn(CCC4OCCCO4)nn3)CCS2(=O)=O)cc1 (configuration not stated)	-17.1%	?	-4.2%	?	?
CC(NC(=O)CSc1ccccc1C(=O)O)C1CC2CCC1C2 (configuration not stated)	3.9%	-5.8	6.1%	3.9%	3.6%
CCOC(=O)Nc1ccc2c(c1)Cc1cc([N+](=O)[O-])ccc1-2	4.8%	-8.7	5.9%	?	?
CC1=C(C(=O)Nc2ccc(C)cc2)C(c2ccccc2Cl)n2nnnc2N1 (configuration not stated)	nt	nt	nt	-14.3%	-16.9%
CN(CCO)C(=O)c1ccc(-c2nn(C)c(=O)c3ccccc23)cc1	-1.0%	28.3	0.0%	-8.8%	-20.7%
SMILES	HT1080 IDH1KD tx	IL1B secr inh	HT1080NT lethal	TDP1 cell noCPT	TDP1 cell CPT
N#Cc1ccccc1Oc1ccccc1C=O	-16.6%	24.7	-7.8%	16.4µM*	?
CCOc1cc(C(=O)NCCCn2ccnc2)cc(OCC)c1OCC	7.9%	11.7	8.6%	13.4%	0.8%
CCOC(=O)N1CCN(S(=O)(=O)N2CCCC(C(=O)NCc3ccccc3OC)C2)CC1 (configuration not stated)	4.9%	40.6	2.2%	?	?
COc1ccc(CCNc2nc(-c3sc(N)nc3C)cs2)cc1OC	-2.1%	0.0	-1.6%	16.4µM*	?
CCOc1ccc(-n2c(SCC(=O)N3CCCCC3)nc3c([nH]c4ccccc43)c2=O)cc1	nt	nt	nt	?	-29.6%
COc1ccc(NC(=O)CCNS(=O)(=O)c2cccc3nsnc23)cc1Cl	nt	nt	nt	-29.6%	-0.2%
Cn1cnc(S(=O)(=O)NC2CCN(Cc3ccccc3)CC2)c1	16.4%	2.7	5.5%	3.9%	1.3%
COc1cccc(-c2noc(COc3cccc(C)c3C)n2)c1	nt	nt	nt	-14.1%	-1.6%
COc1ccc(OC)c(NC(=O)Cn2c(=O)oc3cc(S(=O)(=O)NCc4ccccc4)ccc32)c1	nt	nt	nt	14.6µM*	?
Cc1ccccc1CNC(=O)c1ccc(NC(=O)c2nsc3ccccc23)cc1	nt	nt	nt	11.6µM*	14.6µM*
COc1ccc(C(O)c2nc(-c3cncnc3)cs2)cc1 (configuration not stated)	17.9%	1.5	?	?	-11.2%
C=CCN(c1ccccc1)S(=O)(=O)c1cccc(C(=O)N2CCCC2)c1	8.0%	7.2	0.9%	18.4µM*	16.4µM*
Cc1cccc(CNC(=O)CS(=O)(=O)c2cccc3nsnc23)c1	nt	nt	nt	8.5%	7.4%
COc1cc(OC)c(OC)cc1/C=C/C(=O)c1ccc(NS(=O)(=O)c2ccc(C)cc2)cc1	-19.9%	-59.9*	-20.9%	?	?
COc1ccc(C)cc1N(CC(=O)N/N=C/c1ccccc1C(=O)O)S(=O)(=O)c1ccccc1	3.5%	-1.5	0.0%	-7.1%	-16.6%
CCc1nc2sc3c(O)cc(=O)[nH]c3c2cc1C	-5.9%	-6.5	-2.5%	11.6µM*	?
COc1ccc(Cn2nc(-c3ccccc3)c(N3CCCCC3)cc2=O)cc1	?	-231.5*	?	11.6µM*	?
COc1ccc(-c2ccc(C)cc2)cc1[C@H]1[C@H]2C=CC[C@@H](C)[C@@H]2C(=O)N1Cc1ccccc1	3.0%	31.0	2.5%	?	?
